Bioassay records from PubChem BioAssay.
A selection: hits, their analogues and other compounds. The true share with any hit is near 19%.
ELG1 DNA repair: ELG1-dependent DNA repair inhibition; HEK293T ELG1-luciferase reporter, luminescence, 16 h; DNA damage induced by 5-fluorouridine; Potency, µM (series often up to 46.1 µM), hits mostly inhibitors; hit rate 2.3% among 330,000; AID 504467; note: nearly all actives have a fitted effect of over 55% in size
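Cells (2,000 per well) received 5-fluorouridine plus test compound or DMSO and were incubated 16 hr at 37 °C, 5% CO2. Luciferase activity was read by luminescence 30 min after ONE-Glo addition; signal suppression marked inhibition of damage-induced ELG1 function.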
HT1080 IDH1KD tx: HT-1080 IDH1 knockdown cell toxicity (counter line). HT-1080 IDH1 knockdown viability, ATP luminescence, 48 h. Potency, µM (highest dose often 46.1 µM), most hits filed as cytotoxic. hit rate 2% among 360,000
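Using the IDH1-knockdown HT-1080 line run in the same batch and compound series as the NT line, viability after 48 h at 37 °C was determined by CellTiter-Glo luminescence and expressed as % activity.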
TDP1 cell noCPT: qHTS for Inhibitors of human tyrosyl-DNA phosphodiesterase 1 (TDP1): qHTS in cells in absence of CPT. hit rate 15% among 420,000. Potency, µM (titrated, usually from 46.2 µM), usual class: inhibitors. AID 686978, 2013. DT40 Tdp1-/- hTDP1 cells, no CPT, ATP luminescence, 48 h; note: nearly all actives have a fitted effect of over 55% in size
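Compound effects on proliferation are scored in DT40 Tdp1-/-;hTDP1 cells in the absence of CPT. ATP levels (CellTiter-Glo luminescence) are recorded after a ≥48 hr, 37 °C incubation.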
DT40 TDP1 CPT: growth inhibition of DT40 Tdp1-/-;hTDP1 cells with camptothecin (screen for TDP1 inhibitors); Potency, µM (highest dose often 46.2 µM), usual class: inhibitors; hit rate 12% among 420,000; chicken DT40 Tdp1-/-;hTDP1 cells + 20 nM CPT, ATP luminescence, 48 h; AID 686979; note: nearly all actives have a fitted effect of over 55% in size
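Cell growth measured by CellTiter-Glo luminescence after a minimum 48 h, 37 C compound exposure with 20 nM CPT in Tdp1-knockout DT40 cells stably expressing hTDP1, seeded 400/well; qHTS titration format.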
HT1080-NT tox: kills 2HG-producing HT-1080-NT fibrosarcoma cells | HT-1080-NT fibrosarcoma viability, CellTiter-Glo ATP luminescence, 48 h | Potency, µM (titrated, usually from 46.1 µM), most hits filed as cytotoxic | hit rate 1.6% among 360,000 | AID 686970;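 note: NT is the 2HG producing partner of a matched IDH1 knockdown line; nearly all actives have a fitted effect of over 55% in size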
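750 cells/well, RPMI + 5% FBS; 2 h settle, compound pin-transfer, 48 h at 37 degrees C. CellTiter-Glo 10 min RT, luminescence. Normalized to DMSO and media-only wells.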
IL1B secr inh: blocks inflammasome-driven IL-1 beta release | hit rate 4.7% among 360,000 | THP-1 LPS/ATP IL-1B secretion, AlphaLISA, 16 h; stronger effect = lower value | activity change, % at 57.5 µM; in the data active = activity change below about -50%; inconclusive = mostly about -30% to -49%
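THP-1 cells pretreated 1 hr with compounds (up to 57.5 uM final), then stimulated with LPS (250 ng/mL final) plus ATP (1.25 mM final); secreted IL-1B measured by AlphaLISA after 16 hr, decreased signal indicating inhibition.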
A number is an active result; n = inactive; u = inconclusive; x = no result shown; [ ] = another dose, or the depositor's remark. Unless noted, calls come from the whole dose curve; as a rule, active = well fitted curve in the direction sought with a large enough effect; inconclusive = small, poorly fitted or top-dose-only effect, or another doubt; inactive = no such curve, though single readings can be large; an effect the other way counts as inactive or inconclusive.

SMILES	ELG1 DNA repair	HT1080 IDH1KD tx	TDP1 cell noCPT	DT40 TDP1 CPT	HT1080-NT tox	IL1B secr inh
CN(C(=O)c1ccco1)c1nc(-c2ccc(F)cc2)cs1	u	n	n	n	n	n
Fc1ccc(CNC(=S)Nc2cccc(C(F)(F)F)c2)cc1	u	u	18µM	u	u	n
CCc1cccc(OCC2Cn3c(nc4c3c(=O)[nH]c(=O)n4C)O2)c1 (configuration not stated)	n	n	u	8.2µM	n	n
Cc1nc(N2CCC(C)CC2)c2c(C)c(C(=O)Nc3ccc4c(c3)OCCO4)sc2n1	10.3µM	n	u	u	n	u
CCC(=O)c1ccc(OCC(O)CNC2CCCC2)cc1 (configuration not stated)	u	n	n	n	n	n
Cc1[nH]n2c(=O)cc(-c3ccccc3Cl)nc2c1-c1ccccc1	x	x	2.6µM	9.2µM	x	x
COc1cc(C(=O)Nc2ccc(NC(=O)c3ccccc3)nc2)cc(OC)c1OC	u	n	u	n	n	n
Cc1ccc(O)c(-c2cc(-c3ccccc3C)[nH]n2)c1	u	n	u	u	n	-95
CCOC(=O)C1=C(C)N(Cc2ccccc2)C(=O)NC1c1ccccc1OS(=O)(=O)c1ccccc1[N+](=O)[O-] (configuration not stated)	x	n	9.2µM	10µM	n	u
COc1ccc(/C=N/Nc2ncnc(Cl)c2N)cc1OC	u	n	u	n	n	n
N#CC(=Cc1ccnc2ccccc12)c1ccccc1	x	n	21µM	u	n	n
Cn1c(CSCc2ccc(Cl)c(Cl)c2)n[nH]c1=S	n	n	23.1µM	u	n	n
CC(=O)N(Cc1cccnc1)c1nc2ccc(F)cc2s1	x	x	n	n	x	x
Cc1ccc(C(=O)N2N=C(CC(C)C)CC2(O)C(F)(F)F)o1 (configuration not stated)	n	n	n	n	n	n
CCC1CCC2(CC1)NC(=O)N(CC(=O)Nc1ccc(OC)c(Cl)c1)C2=O (configuration not stated)	n	n	u	n	n	n
CCc1ccccc1OCCSc1nnc(-c2cc(OC)c(OC)c(OC)c2)o1	x	x	18.4µM	18.4µM	x	x
O=S(=O)(NCc1ccccc1)c1ccc2[nH]c3c(c2c1)CCCCC3	x	x	21µM	u	x	x
CC(C)CCN1CCC[C@]2(N[C@H](c3ccc(C(F)(F)F)cc3)[C@@H]3C(=O)N(Cc4ccccc4)C(=O)[C@@H]32)C1=O	x	n	16µM	18µM	n	n
Cc1cccc(C(=O)Nc2nnc(SCc3cc(=O)n4cccc(C)c4n3)s2)c1	x	x	n	n	x	x
O=C(Cc1cccs1)Nc1nc2ccccc2s1	u	n	14.6µM	u	n	n
O=C1CC(N2CCOCC2)C(=O)N1c1cccc(Cl)c1 (configuration not stated)	n	n	n	n	n	n
COc1ccc(-n2c(=O)c3c4c(sc3n(Cc3ccc(F)cc3)c2=O)CCCC4)c(OC)c1	x	x	15µM	21µM	x	x
Cc1ccn2c(Nc3ccccc3C)c(-c3ccccn3)nc2c1	u	9.2µM	2.91µM	16.4µM	14.6µM	n
COc1ccc(/C=N/N(CCC(=O)NC(C)(C)C)C2=NS(=O)(=O)c3ccccc32)cc1	u	n	21µM	21µM	n	n
CCCNC(=O)N[C@H]1C=C[C@H](CC(=O)NC2CCCCC2)O[C@@H]1CO	x	n	u	n	n	n
SMILES	ELG1 DNA repair	HT1080 IDH1KD tx	TDP1 cell noCPT	DT40 TDP1 CPT	HT1080-NT tox	IL1B secr inh
COc1cc(CC(=O)NCCCc2ccccc2)cc(OC)c1OC	n	n	20.6µM	u	n	n
CNc1ccccc(C(=O)/C=C/c2ccccc2OC)c1=O	23µM	n	15µM	18µM	n	-104
CCn1c(=O)n(-c2ccc(F)c(Cl)c2)c(=O)c2sc3ccccc3c21	x	x	n	n	x	x
O=C(Cn1cc(SCc2ccc(F)cc2)c2ccccc21)N1CCCCC1	x	x	16.4µM	16.4µM	x	x
CC(=O)Nc1ccc(C(=O)N2CCCCC2c2cc(C(=O)Nc3cccc(C#N)c3)no2)cc1 (configuration not stated)	x	n	u	u	n	n
Cc1nc(-c2cccc(NC(=O)c3cccc(S(=O)(=O)N4CCCC4)c3)c2)cs1	18.3µM	n	23.1µM	u	n	n
O=c1c(-c2ccc(Cl)cc2)nc2cnc(N3CCOCC3)nc2n1-c1ccccc1	x	x	n	n	x	x
O=C(Nc1cccc(/C=C/c2nc3ccccc3c(=O)[nH]2)c1)c1ccccc1Cl	u	u	15µM	16µM	u	-52
CCC(=O)c1ccc(N2CCN(C(=O)c3ccc(Br)cc3)CC2)c(F)c1	n	n	10.3µM	20.6µM	n	n
CNC(=O)C1CCC(Cn2c(=O)c3sccc3n(Cc3ccc(F)cc3)c2=O)CC1 (configuration not stated)	x	x	8.2µM	8.2µM	x	x
O=C(NCC1CC1)c1ccc(-c2cn[nH]c2)c2ccoc12	x	n	u	u	n	n
COc1cc2cc(-c3ccc(O)cc3O)nc(C)c2cc1OC	n	u	6.5µM	10µM	n	-73
CC(C)c1ccc(NC(=O)c2ccc(F)c(S(=O)(=O)N3CCc4ccccc43)c2)cc1	x	x	7.3µM	5.2µM	x	x
COc1ccc([C@H]2CC(=O)C=C(c3ccc(OC)c(OC)c3)C2)cc1	u	n	u	11.6µM	n	u
CCc1ccccc1N1C(=O)C2CC(C)=C(C)CC2C1=O (configuration not stated)	n	n	u	n	n	n
COc1ccc(/C=C/c2ccc3ccccc3[n+]2C)cc1OC	u	n	18.4µM	12.6µM	n	n
Cc1c(CC(=O)N2CCC(O)CC2)c(=O)oc2cc3c(cc12)CCC1(CCCCC1)O3	x	n	u	u	n	n
O=C1C=C(c2ccc(Oc3ccccc3)cc2)C[C@@H](c2ccc3c(c2)OCO3)C1	n	n	n	u	n	n
COc1cc(/C=N/NC(=O)c2cccc(C(=O)N/N=C/c3ccc(O)c(OC)c3)n2)ccc1O	n	n	n	n	n	n
CNC[C@H](CC1CCCCC1)NC[C@H](CO)NCCc1cccc(C(F)(F)F)c1	n	u	5.8µM	7.3µM	u	-60
